Measured values published in PubChem BioAssay (NCI).
Values joined by “and” are separate entries in the source; they are usually repeats but may differ in a detail not shown here. Identical values can stand only once. The panel holds about 83,000 compounds, 20% with a hit somewhere; the sample as a whole holds those more often.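 48-hour exposure, single concentration, 96-well plates; percent growth endpoint where 0 means no net growth. Active: below 10.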 Values without a mark were called inactive. Active and inactive are the calls of the source.

Columns and labels:
Experiment in all cases: NCI-60 one-dose screen, 48 h (100 = growth as untreated, 0 = no growth, -100 = all killed)
Settings in all cases: 10 µM
[1] = tested on: T-47D breast
[2] = tested on: BT-549 breast
[3] = tested on: MDA-MB-435 melanoma
[4] = tested on: SW-620 colon
[5] = tested on: MCF7 breast
[6] = tested on: HCT-116 colon
[7] = tested on: HCC-2998 colon
[8] = tested on: KM12 colon
[9] = tested on: MDA-MB-468 breast

Compound	growth [1]	growth [2]	growth [3]	growth [4]	growth [5]	growth [6]	growth [7]	growth [8]	growth [9]
CC(=O)c1ccc(NC(=O)NCn2c(=O)[nH]c3ccccc3c2=O)cc1	83%	159%	99.6%	101%	83%	110%	112%	103%	92%
Cc1cc(C)nc(/N=C(\N)Nc2ccc(S(=O)(=O)Nc3nc(C)cc(C)n3)cc2)n1	100%	117%	109%	109%	95.1%	110%	113%	111%	106%
Nc1nnc(-c2c[nH]c3ccc(F)cc23)c(-c2c[nH]c3ncccc23)n1	31.7%	46.7%	60.9%	73.6%	34%	25%	97.9%	49.5%	54.1%
COC(=O)C[C@](O)(CCCC(C)(C)O)C(=O)O[C@H]1C(OC)=C[C@@]23CCC(=O)N2CCc2cc4c(cc2[C@@H]13)OCO4	89.8%	118%	104%	91.9%	87.3%	89.7%	88%	98.3%	81.1%
COc1ccc2[nH]cc(/C=N/Nc3ccc(Br)cn3)c2c1	22.3%	-2.65% (active)	13.8%	19.2%	3.69% (active)	8.63% (active)	10.2%	-0.565% (active)	-40.9% (active)
COc1ccccc1[C@H]1C(C(=O)c2ccc(Cl)cc2)C2(N[C@@H]1c1ccccc1)C(=O)Nc1ccccc12 (some centres not stated)	6.01% (active)	-22.7% (active)	-58.7% (active)	5.84% (active)	-11.1% (active)	0.0933% (active)	-51.1% (active)	-13.5% (active)	-29.6% (active)
COC[C@@H](CC(C)C)N=C1NC(=O)/C(=C/c2ccc3ncoc3c2)N1	-4.84% (active)	2.39% (active)	17.3%	0.318% (active)	1.91% (active)	22.8%	36.7%	16.4%	-31.1% (active)
CN1CCN(Cc2ccc(C(=O)Nc3cccc(Nc4ccc5c(O)cccc5n4)c3)cc2C(F)(F)F)CC1	-36.8% (active)	-58.4% (active)	-91.6% (active)	-84% (active)	-67.1% (active)	-43.9% (active)	-93.2% (active)	-76.7% (active)	-92.7% (active)
CO[C@@H]1CSSC1Cn1nc(-c2ccc(Oc3ccccc3)cc2)c2c(N)ncnc21 (some centres not stated)	7.37% (active)	35.5%	-72.1% (active)	29.1%	16.5%	9.66% (active)	47.5%	38%	-12.9% (active)
CCCSc1nc(NC2CC2)c(C#N)c(-c2ccc(OC)cc2)n1	88.8%	88.1%	106%	105%	103%	74.1%	115%	107%	139%
CN(C)CCNC(=O)OCCCCOc1cc(O)c2c(=O)cc(-c3ccccc3)oc2c1	-65.8% (active)	-59.9% (active)	-51% (active)	-31.7% (active)	-89.8% (active)	-68.9% (active)	-50.8% (active)	-49.8% (active)	-81.1% (active)
Cc1ccc(/C=C(\C#N)n2nnc3c(F)cccc32)cc1	24.5%	-13.4% (active)	8.1% (active)	14%	8.62% (active)	27%	-20.1% (active)	-1.08% (active)	37.8%
O=C(Nc1nc2ccc([N+](=O)[O-])cc2s1)Nc1cc(Cl)ccc1I	-25.9% (active)	-87.2% (active)	-52.1% (active)	-50.3% (active)	-28.9% (active)	-78.8% (active)	-41.6% (active)	-48.7% (active)	-43.5% (active)
CCOC(=O)CNC(=O)CN(Cc1ccccc1)C(=O)[C@@]1(C)CCC[C@]2(C)[C@H]3C[C@H]4C(C(C)C)=C[C@]3(CC[C@H]21)[C@@H]1C(=O)OC(=O)[C@@H]14	67.4%	76.2%	78.5%	79.4%	30.7%	37.4%	69.6%	53%	48.9%
O=C1Nc2ccc(Cl)cc2/C1=C/c1ccc(OCc2ccc(Br)cc2F)cc1	10.1%	81.9%	60.2%	23.6%	12.1%	-10.8% (active)	77.5%	59.1%	92.6% and 48.8%
Cc1ccc(-c2ccc(SCC(=O)Nc3ccc(S(N)(=O)=O)cc3Br)nn2)cc1	35.2%	14.2%	61.9%	60%	32.4%	-7.84% (active)	39.4%	38.3%	-21.3% (active)
CCCCCc1ccc(S(=O)(=O)Nc2cc(-c3csc(N(C)C(C)=O)n3)ccc2N2CCN(C)CC2)cc1	-33.4% (active)	48.6%	25.4%	8.57% (active)	4.08% (active)	-84.7% (active)	20.8%	46.3%	14.1%
S=c1nc(-c2ccccc2)cc(-c2cc3ccccc3nc2Cl)[nH]1	78.1%	51.9%	-10.8% (active)	48.3%	45.1%	31.5%	104%	64.2%	66.8%
